Data: PubChem BioAssay (NCATS)
Where “and” joins values, the source holds several entries; their conditions need not be identical. Equal entries are not always repeated. Records with an inconclusive call do not appear. Calls of active or inactive are those of the source. The call rests on the fitted dose curve; in most records, active means well fitted curve in the direction sought with a large enough effect; inconclusive means small, poorly fitted or top-dose-only effect, or another doubt; inactive means no such curve, though single readings can be large; an effect the other way counts as inactive or inconclusive.

What was measured:
[1] = molecular target: Cellular tumor antigen p53 (Homo sapiens) (UniProt P04637); assay: Primary qHTS for small molecule compounds that upregulate eGFP-tagged delta133p53alpha (in N-terminal) cells. (AID 2060322); conditions: NCI-H358 eGFP-delta133p53alpha fluorescence, 24 h; activation: stronger effect = higher value; further: nearly all actives have a fitted effect of over 75% in size; further: potency means the concentration at half of the fitted maximal effect;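 on activation: series mostly up to about 56 µM; 0% = DMSO vehicle and 100% = reference activator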
Chain of Cellular tumor antigen p53 (Homo sapiens) (P04637 whole entry, looked up): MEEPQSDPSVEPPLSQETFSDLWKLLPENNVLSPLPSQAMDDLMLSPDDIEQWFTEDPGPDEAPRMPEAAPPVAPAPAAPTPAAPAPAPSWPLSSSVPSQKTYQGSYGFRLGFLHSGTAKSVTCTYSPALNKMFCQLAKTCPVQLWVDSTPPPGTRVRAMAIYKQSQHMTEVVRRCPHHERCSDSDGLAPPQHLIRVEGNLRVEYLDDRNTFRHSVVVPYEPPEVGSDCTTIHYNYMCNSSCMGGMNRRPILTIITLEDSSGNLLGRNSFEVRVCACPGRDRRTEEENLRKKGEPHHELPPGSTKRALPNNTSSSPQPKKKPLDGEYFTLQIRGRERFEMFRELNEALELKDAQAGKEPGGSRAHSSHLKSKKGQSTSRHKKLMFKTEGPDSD
Summary of the method: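 NCI-H358 cells pre-induced 24 h with 10 ng/ml doxycycline to express N-terminal eGFP-delta133p53alpha, then dosed 24 h at 37C without doxycycline; fixed, Hoechst-stained, GFP intensity by laser scanning cytometry, normalized to DMSO (0%) and 57.5 uM 5-azacytidine (100%).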

[2] = molecular target: Aldehyde dehydrogenase, mitochondrial (Homo sapiens) (UniProt P05091); assay: qHTS for Inhibitors of the Aldehyde Dehydrogenase Family (ALDH2) Primary screen (AID 2061308);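 further: plate controls were vehicle for no effect and reference inhibitor for full effect; nearly all actives have a fitted effect of over 55% in size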
[3] = molecular target: Retinaldehyde dehydrogenase 3 (Homo sapiens) (UniProt P47895); assay: qHTS for Inhibitors of the Aldehyde Dehydrogenase Family (ALDH1A3) Primary screen (AID 2061315);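 further: plate controls were DMSO vehicle for no effect and reference inhibitor for full effect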
[4] = BET inhibitor-based combinations targeting novel dependencies in MECOM-rearranged (r) AML: SET-2 cell line (AID 2202231); conditions: SET-2 AML cells viability, CellTiter-Glo luminescence, 48 h; viability: stronger effect = lower value, concentration not given here; further: nearly all actives have a fitted effect of over 35% in size; further: potency means the concentration at half of the fitted maximal effect;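 on viability: plate controls were DMSO treated cells for no effect and wells without cells for full effect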
Summary of the method: (§1)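 Readout: CellTiter-Glo luminescence. Exposure: 48 h, 11 concentrations, 500 cells/well. Metric: AUC and within-line Z-AUC after DMSO/empty-well normalization.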

[5] = BET inhibitor-based combinations targeting novel dependencies in MECOM-rearranged (r) AML: OCI-AML3 cell line (AID 2202232); conditions: Potency: OCI-AML3 viability; further: nearly all actives have a fitted effect of over 35% in size; further: potency means the concentration at half of the fitted maximal effect
Summary of the method: as §1

[6] = BET inhibitor-based combinations targeting novel dependencies in MECOM-rearranged (r) AML: MV-4-11 cell line (AID 2202233); further: nearly all actives have a fitted effect of over 45% in size; further: potency means the concentration at half of the fitted maximal effect
Summary of the method: (§2)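 Seeding density was 500 cells/well, and drug exposure lasted 48 hr under standard culture conditions. Read-out used CellTiter-Glo reagent with a 15 min room-temperature incubation before luminescence measurement; AUC and Z-AUC summarize the normalized responses.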

[7] = BET inhibitor-based combinations targeting novel dependencies in MECOM-rearranged (r) AML: HNT-34 cell line (AID 2202234); further: nearly all actives have a fitted effect of over 35% in size; further: potency means the concentration at half of the fitted maximal effect
Summary of the method: as §2

[8] = BET inhibitor-based combinations targeting novel dependencies in MECOM-rearranged (r) AML: UCSD-AML1 cell line (AID 2202235); further: nearly all actives have a fitted effect of over 40% in size; further: potency means the concentration at half of the fitted maximal effect
Summary of the method: as §2

[9] = BET inhibitor-based combinations targeting novel dependencies in MECOM-rearranged (r) AML: AML-191 cell line (AID 2202236; further: nearly all actives have a fitted effect of over 35% in size; further: potency means the concentration at half of the fitted maximal effect)
Summary of the method: as §1

[10] = BET inhibitor-based combinations targeting novel dependencies in MECOM-rearranged (r) AML: AML-194 cell line (AID 2202237; further: nearly all actives have a fitted effect of over 40% in size; further: potency means the concentration at half of the fitted maximal effect)
Summary of the method: as §1

CCCCC(F)(F)[C@@]1(O)CC[C@H]2[C@H](CC(=O)[C@@H]2CCCCCCC(=O)O)O1
inactive: activation [1] -19.7% | Potency [2] | Potency [3] | viability [4] 108% | Potency [5] | Potency [7] | Potency [8] | Potency [9] | Potency [10]
active: Potency [6] 0.235 µM

C=CC(=O)Nc1cccc(Oc2nc(Nc3ccc(N4CCN(C)CC4)cc3)ncc2Cl)c1
inactive: Potency [2] | Potency [3]
active: Potency [1] 9.68 µM and 13.5 µM | Potency [4] 14.8 µM | Potency [5] 7.42 µM | Potency [6] 1.86 µM | Potency [7] 2.35 µM | Potency [8] 4.17 µM | Potency [9] 5.9 µM | Potency [10] 5.25 µM

CC(=O)Nc1nc(C)c(-c2ccc(Cl)c(S(=O)(=O)NCCO)c2)s1
inactive: activation [1] 12.7% and -14.3% | Potency [2] | Potency [3]
active: Potency [4] 14.8 µM | Potency [5] 8.33 µM | Potency [6] 3.72 µM | Potency [7] 5.25 µM | Potency [8] 3.72 µM | Potency [9] 5.25 µM | Potency [10] 4.17 µM

C=CC(=O)Nc1cccc(Sc2nc(Nc3ccc(N4CCN(C)CC4)cc3)ncc2Cl)c1
inactive: Potency [2] | Potency [3]
active: Potency [1] 12 µM | Potency [4] 11.8 µM | Potency [5] 13.2 µM | Potency [6] 2.95 µM | Potency [7] 6.61 µM | Potency [8] 9.34 µM | Potency [9] 10.5 µM | Potency [10] 10.5 µM

Cc1cnc(-c2cc(N3CCN(C(=O)CCS(C)(=O)=O)CC3)ncc2Cl)c(C)c1
inactive: activation [1] 20.4% and -10.5% | Potency [2] | Potency [3] | viability [4] 112% | Potency [5] | Potency [6] | Potency [7] | Potency [8] | Potency [9] | Potency [10]

COc1ccc(F)c(F)c1C(=O)c1cnc(NC2CCN(S(C)(=O)=O)CC2)nc1N
inactive: Potency [2] | Potency [3]
active: Potency [1] 2.73 µM and 2.69 µM | Potency [4] 2.09 µM | Potency [5] 1.86 µM | Potency [6] 1.32 µM | Potency [7] 2.35 µM | Potency [8] 1.66 µM | Potency [9] 2.09 µM | Potency [10] 2.09 µM

Oc1ccc([C@@H]2Oc3ccc(O)cc3[C@@H]3CCC[C@@H]32)cc1
inactive: activation [1] 23.4% | Potency [2] | Potency [3]
active: Potency [4] 18.6 µM | Potency [5] 16.6 µM | Potency [6] 13.2 µM | Potency [7] 9.34 µM | Potency [8] 5.9 µM | Potency [9] 5.9 µM | Potency [10] 7.42 µM

CCNC(=O)C#Cc1ccc2c(C(=Nc3ccc(CN(C)C)cc3)c3ccccc3)c(O)[nH]c2c1
active: Potency [1] 13.1 µM | Potency [4] 12.9 µM | Potency [5] 0.144 µM | Potency [6] 0.0645 µM | Potency [7] 0.091 µM | Potency [8] 0.574 µM | Potency [9] 0.204 µM | Potency [10] 0.162 µM
inactive: Potency [2] | Potency [3]

Cc1ncc(NC(=O)c2ccc(CN3CCN(C)CC3)c(C(F)(F)F)c2)cc1Nc1nccc(-c2cccnc2)n1
inactive: Potency [2] | Potency [3] | Potency [8]
active: Potency [1] 23.9 µM | Potency [4] 23.5 µM | Potency [5] 14.8 µM | Potency [6] 3.32 µM | Potency [7] 0.0295 µM | Potency [9] 18.6 µM | Potency [10] 23.5 µM

CN1CCN(c2ccc(C(=O)Nc3n[nH]c4ccc(Cc5cc(F)cc(F)c5)cc34)c(NC3CCOCC3)c2)CC1
active: Potency [1] 30.1 µM and 216 nM | Potency [4] 16.6 µM | Potency [5] 11.8 µM | Potency [6] 0.468 µM | Potency [7] 5.9 µM | Potency [8] 3.32 µM | Potency [9] 5.25 µM | Potency [10] 1.48 µM
inactive: Potency [2] | Potency [3]

c1cc(-c2cnn3cc(-c4ccc(N5CCNCC5)cc4)cnc23)c2cccnc2c1
active: Potency [1] 15.1 µM | Potency [4] 5.25 µM | Potency [5] 16.6 µM | Potency [6] 3.32 µM | Potency [8] 8.33 µM | Potency [9] 4.68 µM | Potency [10] 2.95 µM
inactive: Potency [2] | Potency [3]

Cc1cnc(Nc2ccc(F)cc2Cl)nc1-c1c[nH]c(C(=O)N[C@H](CO)c2cccc(Cl)c2)c1
inactive: activation [1] 12% and 13.4% | Potency [2] | Potency [3]
active: Potency [4] 23.5 µM | Potency [5] 4.68 µM | Potency [6] 20.9 µM | Potency [7] 18.6 µM | Potency [8] 20.9 µM | Potency [10] 18.6 µM

c1ccc2c(Oc3nc(Nc4ccc(N5CCOCC5)cc4)c4ncn(C5CCCCC5)c4n3)cccc2c1
active: Potency [6] 7.42 µM
inactive: activation [1] 9.2% and -7.64% | Potency [2] | Potency [3] | viability [4] 101% | Potency [5] | Potency [8] | Potency [9] | Potency [10]

COc1cc2c(Oc3ccc(NC(=O)C4(C(=O)Nc5ccc(F)cc5)CC4)cc3F)ccnc2cc1OCCCN1CCOCC1
inactive: Potency [2] | Potency [3]
active: Potency [1] 7.57 µM | Potency [4] 23.5 µM | Potency [5] 11.8 µM | Potency [6] 0.0074 µM | Potency [8] 0.833 µM | Potency [9] 0.662 µM
